# Tb PYK inh: qHTS of Trypanosoma Brucei Inhibitors | Potency, µM (series often up to 76.8 µM), for inactives: top-dose activity, negative = inhibition, most hits filed as inhibitors | pyruvate kinase (Trypanosoma brucei), Q57TT1 | TbPYK enzyme, Kinase-Glo Plus ATP luminescence, 45 min | 410,000 compounds, 0.12% hits; note: potency is the fitted concentration of half-maximal effect; % is set by controls: 0 for no effect and ±100 for the full control effect; nearly all actives have a fitted effect of over 50% in size
#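 Screened from lowest to highest concentration, compounds were pinned into TbPYK/substrate mixtures, and ADP (130 uM final) was added. Plates sat at room temperature for 45 min prior to Kinase-Glo Plus detection by luminescence.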
# LmPK inh: qHTS Assay for Inhibitors of Leishmania Mexicana Pyruvate Kinase (LmPK) | Potency, µM (series often up to 57.5 µM), for the others: top-dose activity change, negative = inhibition, hits mostly inhibitors | 290,000 compounds, 0.37% hits | Q27686 | purified LmPK, Kinase-Glo ATP luminescence, 1 h | AID 1721, 2009; note: potency is the fitted concentration of half-maximal effect; % is set by controls: 0 for no effect and ±100 for the full control effect
# Target sequence (Q27686 whole entry, looked up): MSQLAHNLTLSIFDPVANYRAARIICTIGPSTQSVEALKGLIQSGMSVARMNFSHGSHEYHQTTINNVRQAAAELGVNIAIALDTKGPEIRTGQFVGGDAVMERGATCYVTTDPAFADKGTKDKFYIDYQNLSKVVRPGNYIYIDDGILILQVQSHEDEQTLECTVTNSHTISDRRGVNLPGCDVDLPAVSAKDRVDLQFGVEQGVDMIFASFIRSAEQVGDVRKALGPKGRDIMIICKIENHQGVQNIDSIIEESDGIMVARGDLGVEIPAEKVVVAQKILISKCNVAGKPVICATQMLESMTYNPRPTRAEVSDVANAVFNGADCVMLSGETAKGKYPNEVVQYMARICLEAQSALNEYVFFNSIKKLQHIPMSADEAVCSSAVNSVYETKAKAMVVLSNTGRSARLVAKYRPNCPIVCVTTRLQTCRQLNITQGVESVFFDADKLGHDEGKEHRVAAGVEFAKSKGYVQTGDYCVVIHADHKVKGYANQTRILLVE
#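 Kinase-Glo luminescence read after 1 h RT reaction of 0.1 nM LmPK with 0.5 mM PEP and 0.1 mM ADP. Activity scaled between uninhibited and enzyme-free controls.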
# RE007 growth inh: qHTS Assay for Inhibitors of the HIV-1 protein Vpr | S. pombe RE007 Vpr strain, BacTiter-Glo ATP luminescence, 24 h | Potency, µM (top dose mostly 92.2 µM), for inactives: top-dose activity change, negative = less growth, usual class: inhibitors | 360,000 compounds, 0.21% hits | AID 651644, 2012; active = well fitted falling curve with a large enough effect; inconclusive = small, poorly fitted or top-dose-only effect; inactive = no such curve, though single readings can be large or run the other way; note: potency is the fitted concentration of half-maximal effect; % is set by controls: 0 for no effect and ±100 for the full control effect; nearly all actives have a fitted effect of over 50% in size
#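 Fission yeast strain RE007, carrying one chromosomally integrated HIV-1 vpr copy, was seeded at OD 0.01 in PMG+AL medium with 23 nL pinned compound. After 24 h at 30 °C and 99% humidity, viability was read by BacTiter-Glo luminescence.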
# Shiga toxin inh: A qHTS for Small Molecule Inhibitors of Shiga Toxin; inhibition, % at 38.7 µM; AID 2315, 2010; Vero cells, Shiga toxin protein synthesis inhibition reporter; 290,000 compounds, 9.2% hits; in the data active = inhibition mostly above about 28%, no sharp cut-off; inactive = mostly below about 43%; note: 0% is about no effect
# Cycloheximide cs: Cycloheximide Counterscreen for Small Molecule Inhibitors of Shiga Toxin; max response, %; 300,000 compounds, 12% hits; cell reporter, cycloheximide protein synthesis inhibition counterscreen; in the data active = max response mostly above about 13%, no sharp cut-off; inactive = mostly below about 14%; note: read at 38.3 µM for the half of the compounds with a filed dose; 0% is about no effect
# FBPA Giardia inh: qHTS Assay for Inhibitors of Fructose-1,6-bisphosphate Aldolase from Giardia Lamblia; A8B2U2; purified Giardia FBPA; Potency, µM (doses to about 59.6 µM), for the others: at the top dose activity, negative = inhibition, actives largely listed as inhibitors; 290,000 compounds, 0.71% hits; note: potency is the fitted concentration of half-maximal effect; % is set by controls: 0 for no effect and ±100 for the full control effect; nearly all actives have a fitted effect of over 55% in size
#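 Giardia FBPA (40 nM reagent) was preincubated 10 min at RT with compound (up to 57.5 uM final), then substrate plus GAPDH/TPI/NAD/arsenate coupling system with diaphorase/resazurin was added; resorufin fluorescence (525/598 nm) was read after 20 min.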
# * = called active by the depositor; ? = inconclusive; · = no result given; ! = not active in a repeat; [ ] = dose if it differs, or a comment. The sample as a whole holds a higher share of hits than the screen did. Unless noted, calls come from the whole dose curve; as a rule, active = well fitted curve in the direction sought with a large enough effect; inconclusive = small, poorly fitted or top-dose-only effect, or another doubt; inactive = no such curve, though single readings can be large; an effect the other way counts as inactive or inconclusive.
SMILES,Tb PYK inh,LmPK inh,RE007 growth inh,Shiga toxin inh,Cycloheximide cs,FBPA Giardia inh
S=c1[nH]nc(CSc2nc3ccccc3s2)o1,-31%,-1%,1%,-3,3,21%
COc1cccc(N=c2oc3cc(O)ccc3cc2C(=O)NCC2CCCO2)c1 (configuration not stated),3%,-9%,-17%,65,13*,-5%
COc1ccc(C(=O)/C=C/c2ccccc2)c(OC)c1,-1%,-9%,-14%,54*,32*,-15%
C=CCNc1ncnc2c1ncn2[C@H]1CN(Cc2ccccc2)C[C@@H](COC(C)=O)O1,4%,·,10%,·,·,·
COc1ccccc1N1C(=O)NC(=O)/C(=C/c2ccc3c(c2)Cc2ccccc2-3)C1=O,-15%,2%,-25%,45*,12,-7%
COc1ccc(OCC2CCNCC2)cc1,-6%,0%,-3%,39*,33*,-7%
O=C(CN1CCOCCOCCOCCOCC1)Nc1ccccc1,6%,6%,4%,48*,26*,2%
Cc1ccc(NC(=O)/C(Cl)=C/c2ccccc2)cc1C,-8%,-21%,·,95*,45*,-2%
C=CCNC(=O)c1ccc(CSc2nc3ccccc3s2)cc1,-1%,-3%,-9%,-12,-2,·
Cn1cc(Br)c(C(=O)N/N=C/c2cc3c(cc2Cl)OCO3)n1,-2%,-2%,-2%,55,24*,-5%
CCOC(=O)Nc1cc(C(=O)OCC)c(C)nc1C,1%,-3%,-9%,12,-5,1%
Cc1nc2cc(-c3ccc(Cl)cc3)nn2c(NCCN(C)C)c1C,-1%,-2%,-16%,80*,60*,-4%
Cc1cccc(/C(N)=N/OC(=O)c2cccc3ccccc23)c1,·,-6%,·,59*,21*,·
O=C(Nc1ccc(Oc2ccccc2)cc1)c1ccc2nc([C@@H]3O[C@H](CO)[C@H](O)[C@H](O)[C@H]3O)[nH]c2c1,-3%,·,8%,·,·,·
CC(C)=CCC[C@H](C)C[C@@H]1Cc2[nH][nH]c(=O)c2[C@@H](c2ccc(F)cc2)O1,2%,·,1%,·,·,·
COc1ccc(-n2nc3cc(C)c(NC(=O)c4ccc(-c5ccc(Cl)cc5)o4)cc3n2)cc1,1%,·,·,·,·,·
Clc1ccc(COn2nnc3ccccc32)c(Cl)c1,3%,-3%,-20%,109*,44*,-3%
O=c1[nH]c(-c2ccccn2)nc2ccccc12,2%,-20%,-78%,105,44*,21%
CCN(CC)S(=O)(=O)c1nnc(NC(=O)COc2ccccc2F)s1,-7%,·,·,·,·,·
Cc1cc(-c2nc3ccccc3o2)c2ccccc2n1,-8%,-1%,-12%,13,-3,-1%
O=C(c1ccc(F)cc1)N1CCC(C(=O)N2CCN(S(=O)(=O)c3cccc(Cl)c3)CC2)CC1,2%,·,-28%,·,·,·
COc1cccc2c1cc1c(=O)n(CC(=O)N3CCN(c4cccc(C(F)(F)F)c4)CC3)nc(C)n12,1%,·,·,·,·,·
CCn1c(SCC(=O)c2ccc3c(c2)OCCO3)nnc1-c1ccco1,-28%,5%,23%,8,15*,?
CCOc1ccc(OCc2ccc(C(=O)N3CCc4ccccc4C3)o2)cc1,2%,2%,1%,29,18,-2%
COc1ccc(NC(=O)CCCn2c(=O)oc3ccccc32)cc1Cl,-8%,-3%,-7%,64*,66*,-10%
CC(C)C(=O)Nc1ccc(Nc2ccccc2)cc1,-5%,5%,-24%,15,17*,0%
COc1cccc(NC(=O)c2ccc3c(c2)OCCO3)c1,-17%,25µM*,?,23,15,-1%
CC1=C(C)CC(C(=O)NCC(=O)c2ccccc2)C(C(=O)O)C1 (configuration not stated),-8%,1%,5%,70*,40*,3%

# High-throughput results: PubChem BioAssay, National Center for Advancing Translational Sciences (NCATS)
